Bioassay records: PubChem, several laboratories
Rows were chosen to be rich in hits. Some 2% of all compounds tested hit in one or more screens of this group.
Calb FLC: C. albicans growth inhibition with fluconazole, primary screen, CaCi-2 strain, Alamar Blue fluorescence | C. albicans CaCi-2 (fluconazole-resistant clinical isolate) + fluconazole, 48 h | growth inhibition, % (test concentration not listed) | 300,000 compounds, 0.57% hits;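 active means growth inhibition above about 58% in most replicates, limit read from the data, passing the limit was not always enough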;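 further: all wells also contain fluconazole at 8 µg/ml as a sub-toxic cotreatment; 0% = median of DMSO wells and 100% = median of geldanamycin control wells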
Beta apoptosis: inhibitors of cytokine-induced beta cell apoptosis, primary screen, luminescence; INS-1E cytokine-induced death, ATP luminescence, 48 h; percent of positive-control rescue, neutral wells zero; protection from apoptosis, % (concentration not given with the values); 300,000 compounds, 0.8% hits;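 active means Every replicate reaches about 75%, or at least half do and their mean reaches it too, limit read from the data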;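 further: 0% = cytokine-treated negative control wells and 100% = positive control rescue; higher means more ATP so stronger rescue from cytokine killing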
Shn3 inh set2: reduction of Shn3 3'UTR firefly luciferase signal, primary screen, Schnurri-3 inhibitor project, cell-based, Clone20 osteoblasts, set 2; Clone20 osteoblast Shn3 3'UTR firefly luciferase, 24 h; inhibition, % at 12.5 µM; 360,000 compounds, 0.52% hits; AID 588674, 2011;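 active means mean inhibition of at least 75% with every replicate also reaching 75%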;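 further: 0% = median of neutral control wells and 100% = pilot-screen positive control compound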
697 NFkB inh: inhibitors of PMA/ionomycin-induced NF-kB reporter, 697 cells, primary screen, B-cell NF-kB inhibitor project, cell-based, luminescence, uHTS | inhibition, % at 4 µM | 330,000 compounds, 0.33% hits | 697 B-cell NF-kB luciferase reporter, 16 h; in the data active means inhibition above about 35%
Jurkat NFkB inh: inhibitors of induced NF-kB luciferase reporter, primary screen, TCR NF-kB activation inhibitor project, cell-based, luminescence, uHTS; Jurkat, PMA/ionomycin-induced NF-kB luciferase reporter; inhibition, % at 4 µM; 330,000 compounds, 0.53% hits; AID 435003, 2010; in the data active means inhibition above about 50%
Jurkat NFkB conf: PMA/ionomycin-induced NF-kB reporter inhibitors, Jurkat retest, confirmation, T-cell NF-kB inhibitor project, cell-based, luminescence, single concentration | Jurkat NF-kB luciferase, 16 h | 2,700 compounds, 27% hits | shares compounds with Jurkat NFkB inh | inhibition, % at 4 µM;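 active means inhibition reaching about 45% at 4 µM in either replicate, limit read from the data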;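 further: plate controls were PMA/ionomycin stimulated DMSO wells for no effect and unstimulated DMSO wells for full effect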
697 NFkB conf: PMA/ionomycin-induced NF-kB reporter inhibitors, 697 retest, confirmation, B-cell NF-kB inhibitor project, cell-based, luminescence, single concentration; shares compounds with 697 NFkB inh; 697 B-cell NF-kB luciferase, 16 h; inhibition, % at 4 µM; 2,000 compounds, 35% hits; AID 449746, 2010; in the data active means inhibition mostly above about 28%, no sharp cut-off; inactive means mostly below about 22%
Starred values were filed as active, the others as inactive; i = inactive; . = no result given.

SMILES | Calb FLC | Beta apoptosis | Shn3 inh set2 | 697 NFkB inh | Jurkat NFkB inh | 697 NFkB conf | others
C/C(=C\c1ccc(N(C)C)cc1)[N+](=O)[O-] | 14.2 | . | 28.5 | 38.1* | 19.4 | 12.1
CC1CN(c2ccc([N+](=O)[O-])c3cccnc23)CC(C)N1 (centres undefined) | 5.6 | -0.6 | -24.1 | -274.7 | -16.0 | -61.8
C=C1C(=O)[C@@]23C[C@H]4[C@@H]5[C@@]6(C)CCC[C@@]57[C@@H]2[C@@H](O)[C@@H]1C[C@H]3[C@H]7N4C6 | -8.0 | -11.2 | -52.5 | 44.2* | 47.3 | 37.4*
CSc1nc(C)c(Br)c(N2CC2)n1 | . | . | -9.7 | . | . | .
CC(=O)O[C@H]1[C@H]2O[C@]23[C@@H]2CC[C@]4(O)C[C@@H](O)CC[C@]4(C)C2CC[C@]3(C)[C@H]1c1ccc(=O)oc1 (some centres undefined) | . | -0.1 | 12.5 | 71.0* | 95.9* | 84.9* | Jurkat NFkB conf=90.6*
CCn1c(=O)cc(SCC(=O)N2CCC3(CC2)OCCO3)c2ccccc21 | 0.8 | -0.5 | -2.9 | 62.0* | 13.1 | 39.6*
CC(=O)Nc1ccc(S(=O)(=O)N2Cc3ccccc3-n3nncc3C2)cc1 | . | . | 47.7 | . | . | .
O=C(O)CN1C(=O)CN=C(c2ccccn2)c2cc(Cl)ccc21 | -1.7 | -2.2 | 14.8 | 2.8 | -15.2 | .
O=C(c1c[nH]c2ccc(S(=O)(=O)N3CCOCC3)cc2c1=O)N1CCC2(CC1)OCCO2 | -6.5 | 6.8 | -21.7 | 11.6 | 11.7 | .
CNC(=O)Oc1cccc(-c2cn3cc(Cl)ccc3n2)c1 | 4.9 | -3.3 | 13.2 | -292.8 | -87.5 | -222.4
COC(=O)C1=C(c2ccc(-c3ccccc3)c(F)c2)C[C@@H]2CC[C@H]1N2C(=O)N1CCCC1 | . | 15.2 | 82.8 | 46.3* | 22.2 | 61.9*
O=C1C2CCN(CC2)C1Cc1ccccc1O (centres undefined) | 1.8 | -5.8 | . | 27.8 | 3.0 | .
Cc1nc2cc(-c3ccccc3)nn2c(C)c1CCC(=O)N1CCC2(CC1)OCCO2 | 30.7 | -3.5 | 40.0 | 42.7* | 13.5 | 45.6*
CCOC(=O)CSc1ccc(C(=O)N2CCC3(CC2)OCCO3)cc1[N+](=O)[O-] | 2.7 | 1.4 | -9.4 | 15.3 | -17.7 | .
C[C@H]1CCC[C@@H](O)CCC/C=C/c2cc(O)cc(O)c2C(=O)O1 | -9.9 | -10.5 | -14.9 | 42.7* | 10.0 | 12.7
CCC(=O)OC1CCC2C3CCC4CC(=O)C=CC4(C)C3CCC12C (centres undefined) | . | . | -6.4 | . | . | .
O=C(C(=O)N1CCOCC1)c1cn(Cc2ccccc2F)c2ccccc12 | 4.3 | 3.3 | -11.2 | -1.0 | -0.8 | .
CCOP(=O)(OCC)C(O)c1ccc(OC)cc1 (centres undefined) | -6.6 | . | 3.0 | -21.3 | -6.1 | .
C=CCn1c(O)c(C(C)=NC(C)c2ccccc2)c(=O)[nH]c1=O (centres undefined) | -6.6 | -9.8 | -13.2 | 41.1* | -1.9 | 30.1*
CC1CCCCN1Cc1c[nH]c2ccccc12 (centres undefined) | 3.7 | 5.9 | -8.7 | 12.0 | 8.9 | .
Cc1cc(OCC(=O)N2CCC(C(N)=O)CC2)c2c3c(c(=O)oc2c1)CCCC3 | 0.9 | -0.7 | -26.9 | 41.6* | -8.3 | 29.7*
C[C@]12CCC(=O)C=C1C=CC1C2CC[C@]2(C)C(=O)CCC12 (some centres undefined) | . | 0.9 | -28.5 | -5.4 | -1.4 | .
CS(=O)(=O)CCN1CC2CCCC(C2)C1 | . | . | -19.4 | . | . | .
COc1ccc(C(=O)C2CCCN(CCc3ccccc3)C2)cc1OC (centres undefined) | . | . | -11.0 | . | . | .
C=C1C(=O)O[C@@H]2C[C@@H](C)[C@@H]3C=CC(=O)[C@@]3(C)[C@@H](OC(=O)CC(=O)O[C@H]3[C@@H]4C(=C)C(=O)O[C@@H]4C[C@@H](C)[C@@H]4C=CC(=O)[C@]43C)[C@H]12 | 26.7 | 131.6* | 95.7* | 103.8* | 93.1* | 101.0* | Jurkat NFkB conf=99.9*
SMILES | Calb FLC | Beta apoptosis | Shn3 inh set2 | 697 NFkB inh | Jurkat NFkB inh | 697 NFkB conf | others
O=c1[nH]c(O)c(/C=C2/C=CC(c3cc(Cl)ccc3Cl)=N2)c(=O)[nH]1 | 2.0 | -0.5 | 15.3 | 36.0* | 17.3 | 7.2
C[C@]12CC[C@H]3C(CCC4(O)CC(O)CC[C@]34C=O)C1=CC[C@H]2c1ccc(=O)oc1 (some centres undefined) | 2.6 | -6.3 | 7.3 | i | 26.1 | i
C=C1C(=O)O[C@H]2C[C@@H](C)[C@@H]3C=CC(=O)[C@@]3(C)C[C@H]12 | 68.6 | 104.1* | . | -341.3 | 87.7* | -235.4 | Jurkat NFkB conf=62.7*
Cc1nc2ncnn2c(C)c1CCC(=O)N1CCC2(CC1)OCCO2 | 17.4 | -4.2 | 1.6 | 19.7 | 6.5 | .
O=[N+]([O-])c1ccc(N2CCCC2)c2ncccc12 | -16.4 | -17.7 | 3.2 | -1.8 | 17.3 | .
Cc1ccc(C2=NC(C)(C)N3C2C3c2ccc([N+](=O)[O-])cc2)cc1 (centres undefined) | -0.3 | -5.6 | 9.7 | 3.7 | 13.3 | .
Cc1c(NP(=O)(C(C)(C)C)C(C)(C)C)c(=O)n(-c2ccccc2)n1C | -0.8 | . | 15.5 | -19.7 | -24.5 | .
CN(C)c1cccc2c(C#N)ccc(N(C)C)c12 | 1.5 | 6.1 | 5.0 | 39.0* | 15.6 | -12.7
CSCCC(c1nnnn1Cc1ccccc1)N1CCC2(CC1)C(=O)NCN2c1ccccc1 (centres undefined) | . | . | 1.9 | . | . | .
CC1CCC/C=C/C2CC(O)CC2C(O)/C=C/C(=O)O1 (centres undefined) | -1.2 | 99.1* | 84.4 | 69.5* | 97.0* | 80.2* | Jurkat NFkB conf=-22.5
O=C(Nc1ccc(OC(=O)N2CCCC2)cc1)N1CCOCC1 | -2.2 | 10.4 | 3.9 | -11.4 | -9.7 | .
O=C(Nc1ccc(OC(=O)N2CCCCC2)cc1)N1CCOCC1 | -16.3 | -10.3 | 59.7 | 57.9* | 2.7 | 0.5
